{
  "source": "PubChem BioAssay (NCI)",
  "note": "This is part of a sample that, as a whole, favours compounds with a hit. Of some 83,000 tested, about 20% had one in any assay.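 Results are percent growth after 48 hours of single-concentration exposure. 100 means growth as in untreated cells, lower positive values show inhibition; negative values down to -100 show cell death.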 Unmarked numbers belong to inactive results. Active and inactive are the calls of the source.",
  "data": [
    {"tested_on": "HS 578T breast", "assay": "NCI-60 one-dose screen, 48 h (100 = growth as untreated, 0 = no growth, -100 = all killed)", "details": "10 µM", "method": "Growth inhibition of the HS 578T human tumor cell line is measured as a screen for anti-cancer activity. Cells are grown in 96 well plates and exposed to the test compound for 48 hours. Compounds are tested at a single concentration, which is 10^-5 M for most compounds. The reported endpoint is percent growth (GI% or GIPRCNT), where numbers from 0 - 100% represent growth inhibition, and numbers from -100% - 0 represent cell death. For example, a value of 40 represents 60% growth inhibition. A value of 0 means no net growth occurred over the course of the experiment. A value of -40 indicates 40% of cells at the beginning of the experiment died by the end of the experiment. A value of -100 means all cells are dead at the end of the experiment.\nNCI-60 Human Tumor Cell Lines Screen was performed using the standard one-dose NCI protocol, which is described in more detail at https://dtp.cancer.gov/discovery_development/nci-60/default.htm.\nCompounds with GIPRCNT values below 10 were considered active. Activity score was based on GIPRCNT using the following formula: […]\nScore is 0 for GIPRCNT values of 100 or above, 50 for GIPRCNT values of 0, and 100 for GIPRCNT values of -100.", "values": [
      {"smiles": "Oc1ccc(C(c2ccc(O)cc2)C(Cl)(Cl)Cl)cc1", "growth": "88.3%"},
      {"smiles": "CC(C)n1c(NCCc2ccc(O)c(O)c2)nc2c1c(=O)n(C)c(=O)n2C", "growth": "99.5%"},
      {"smiles": "CC(C)C1CCC(C)C(C2(C#N)C(N)=NC(N)=C2C#N)C1=O", "note": "(stereo not given)", "growth": "101%"},
      {"smiles": "Cc1sc2c(c1C)c(=O)nc1c(-c3nc(-c4ccccc4)cs3)n[nH]n12", "growth": "93.4%"},
      {"smiles": "Cc1nn(-c2ccccc2)c2c1N=c1s/c(=C\\c3cn(-c4ccccc4)nc3-c3ccc(Cl)cc3)c(=O)n1C(C)N2", "note": "(stereo not given)", "growth": "87.8%"},
      {"smiles": "CSc1nc2ncncc2[nH]1", "growth": "74.8%"},
      {"smiles": "CCc1ccc(/C=C/c2ccc(O)c3ncccc23)[n+](C)c1", "growth": "23.1%"},
      {"smiles": "Cc1ccc(NC(=O)NC(=O)CSc2nc3ccccc3nc2C)cc1", "growth": "97.6%"},
      {"smiles": "C=C1CC[C@@H]2[C@](C)(COC(C)=O)[C@H](OC(C)=O)CC[C@@]2(C)[C@@H]1C/C=C1/C(=O)OC[C@H]1OC(C)=O", "growth": "100%"},
      {"smiles": "O=CC(OC(=O)c1ccccc1)C(OC(=O)c1ccccc1)C(COC(c1ccccc1)(c1ccccc1)c1ccccc1)OC(=O)c1ccccc1", "note": "(stereo not given)", "growth": "51.8%"},
      {"smiles": "COc1ccc2c(CCC(c3ccccc3)c3ccccc3)c3[n+](cc2c1OC)CCc1cc2c(cc1-3)OCO2", "growth": "20.7%"},
      {"smiles": "N#Cc1c(-c2ccc(Cl)cc2)csc1NC(=O)Nc1cccc(C(F)(F)F)c1", "growth": "47.9%"},
      {"smiles": "CC(=O)C1=C(C)NC(SCc2nnc(-c3ccc(C)cc3)o2)=NC1c1ccc(F)cc1", "note": "(stereo not given)", "growth": "112%"},
      {"smiles": "CCc1cc2c(c3ccc(C(=O)CBr)cc13)CCCC2", "growth": "98.8%"},
      {"smiles": "COC(=O)C1=C(C(=O)OC)C23C=C(C)C1C2=C(C)C1(CC1)[C@@](C)(O)C3=O", "note": "(stereo not given in full)", "growth": "23.2%"},
      {"smiles": "COC(=O)[C@H](Cc1ccc(O)cc1)NC(=O)[C@@H](OC)[C@@H]1Cc2cc3cc(OC4CC(OC5CC(O)C(O)C(C)O5)C(O)C(C)O4)c(C)c(O)c3c(O)c2C(=O)[C@H]1OC1CC(OC2CC(OC3CC(C)(O)C(O)C(C)O3)C(O)C(C)O2)C(O)C(C)O1", "note": "(stereo not given in full)", "growth": "-9.2% (active)"},
      {"smiles": "COc1cc(NCCCN)c2ncccc2c1", "growth": "92.2%"},
      {"smiles": "N#Cc1c(-c2ccc(C(F)(F)F)cc2)cc(NCC2CCS(=O)(=O)CC2)n2c1nc1ccccc12", "growth": "81.3%"},
      {"smiles": "COC(=O)[C@]12CC[C@@H](C)[C@H](C)[C@@H]1C1=CC[C@@H]3[C@@]4(C)C(C=O)=C[C@@](C)(COS(C)(=O)=O)C4=CC[C@@]3(C)[C@]1(C)CC2", "growth": "-24.1% (active)"},
      {"smiles": "O=C(NO)c1ccc(Cn2c(=O)n(-c3ccccc3F)c(=O)c3ccccc32)cc1", "growth": "46.6%"},
      {"smiles": "N#Cc1c(C(F)(F)F)cc(Nc2ccc3nc(NCCN4CCCC4)oc3c2)n2c1nc1ccccc12", "growth": "100%"},
      {"smiles": "COC(=O)C1CCc2sc3ncnc(Nc4cn[nH]c4C(=O)Nc4ccc(CN5CCN(C)CC5)cc4)c3c21", "note": "(stereo not given)", "growth": "-3.1% (active)"},
      {"smiles": "CC(=O)C(C(C)=O)C(c1ccccc1)C(C(C)=O)C(C)=O", "growth": "99.8%"},
      {"smiles": "O=C1CC(c2cccc(F)c2)c2c(n[nH]c2-c2ccc(Cl)cc2)N1", "note": "(stereo not given)", "growth": "91.2%"},
      {"smiles": "COc1ccc2c(CCCCC(c3ccccc3)c3ccccc3)c3[n+](cc2c1OC)CCc1cc2c(cc1-3)OCO2", "growth": "-20.1% (active)"},
      {"smiles": "C=C1C[C@H](O)[C@H](Br)C(C)(C)[C@@]12CCC(C)=C(Cl)C2", "growth": "22.3%"},
      {"smiles": "CCCCn1c(C)nc2cc(Nc3nc(N4CCCCC4)nc4nc[nH]c34)ccc21", "growth": "43.8%"},
      {"smiles": "COC(=O)c1[nH]cnc1/N=N/N(C)CCO", "growth": "-26.7% (active)"},
      {"smiles": "O=C1CC(c2ccc(Cl)cc2)c2ncn(-c3cccc(Cl)c3)c2N1", "note": "(stereo not given)", "growth": "52.8%"},
      {"smiles": "COc1cnc2c(c1)C(=O)c1c-2n(CCCn2ccnc2)c(=O)c2cc(Cl)ccc12", "growth": "75.1%"},
      {"smiles": "CC(N)C(Cc1ccc(Cl)cc1)c1ccc(Cl)cc1", "note": "(stereo not given)", "growth": "71.6%"},
      {"smiles": "Nc1nc(=S)c2ncn(C3OC(COC(=O)c4ccc(Cl)cc4)C(OC(=O)c4ccc(Cl)cc4)C3OC(=O)c3ccc(Cl)cc3)c2[nH]1", "note": "(stereo not given)", "growth": "-29% (active)"},
      {"smiles": "O=C(COc1ccc(/C=C2\\Cc3ccc(Cl)cc3C2=O)cc1)Nc1nccs1", "growth": "101%"},
      {"smiles": "C=C1C(=O)O[C@H]2[C@H]1CC/C(C=Nc1c(N)cc(C(F)(F)F)cc1C(F)(F)F)=C\\CC[C@@]1(C)O[C@@H]21", "growth": "16.7%"},
      {"smiles": "CCN1CCN(c2cc(C)nc(N(CCCNc3ccnc4cc(Cl)ccc34)Cc3ccc4c(c3)OCO4)n2)CC1", "growth": "-27.1% (active)"},
      {"smiles": "O=C(CNc1nc2ccccc2s1)Nc1ccc(-c2nc3ccccc3s2)cc1", "growth": "100%"},
      {"smiles": "COc1ccc(Nc2ncccc2NC(=O)c2cn(Cc3cccc(Oc4ccccc4)c3)nn2)cc1", "growth": "95.7%"},
      {"smiles": "CCCCN1CCCC[C@@H]1C(=O)N[C@H](C(=O)N(C)[C@H](CCc1nc(C(=O)N[C@@H](Cc2ccccc2)C[C@H](C)C(=O)OC)cs1)C(C)C)C(C)C", "growth": "90%"},
      {"smiles": "COc1cnc2c(c1)C(=O)c1c-2n(CCCN2CCC(N)CC2)c(=O)c2cc([N+](=O)[O-])ccc12", "growth": "81.4%"},
      {"smiles": "NS(=O)(=O)c1ccc(CCN2C(=O)/C(=C\\c3ccc(Cl)cc3)C=C2c2ccc3ccccc3c2)cc1", "growth": "101%"}
    ]}
  ]
}
